In general, AC50 refers to the concentration at which the activity in the assay is half-maximal.

This note sets out measurements from PubChem BioAssay (EPA / NIEHS).

A short description of experiment [1]: ATG_GAL4_TRANS: Attagene TRANS-FACTORIAL HepG2 Assay for GAL4 (Internal Marker) (AID 2282976; active means hit-call score of the fitted dose curve at least 0.9, where 1 is the maximum). The note with it: HepG2 Attagene TRANS GAL4 internal marker reporter. The procedure, abridged:
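Fluorescence from capillary electrophoresis of labelled RT-PCR products quantifies reporter mRNA induction after 24 h dosing of HepG2 cells carrying transfected GAL4-UAS reporter transcription units. Vehicle DMSO serves as baseline.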

The target in experiment [2] is Oxysterols receptor LXR-beta (Homo sapiens) (UniProt P55055). The experiment in a line: ATG_LXRb_TRANS: Attagene TRANS-FACTORIAL HepG2 Assay for human Liver X Receptor beta (LXRb) (AID 2282981; active means hit-call score of the fitted dose curve at least 0.9, where 1 is the maximum). The note with it: HepG2 Attagene TRANS GAL4-LXRb reporter, mRNA. The procedure, abridged: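 Transient transfection HepG2 (multiplexed RTUs, GAL4-UAS); NR-Gal4 chimera; 24 h exposure; RNA → RT-PCR → 6-FAM primer extension → HpaI → CE; increase vs DMSO.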

In experiment [3] the target is Hepatocyte nuclear factor 4-alpha (Homo sapiens) (UniProt P41235). Put plainly: ATG_HNF4a_TRANS: Attagene TRANS-FACTORIAL HepG2 Assay for human Hepatocyte Nuclear Factor 4 alpha (HNF4a) (AID 2282982; active means hit-call score of the fitted dose curve at least 0.9, where 1 is the maximum). The following applies: HepG2 HNF4a transactivation reporter, mRNA readout. The procedure, abridged:
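Readout is fluorescent reporter-transcript fragments resolved by capillary electrophoresis after RT-PCR from HepG2 cells dosed for 24 h. Cells carried transfected GAL4-UAS reporter constructs measuring exogenous NR-GAL4 chimera activity; DMSO served as baseline.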

The nature of experiment [4]: ATG_M_06_TRANS: Attagene TRANS-FACTORIAL HepG2 Assay for M06 Transcription Factor (Internal Marker) (AID 2282983; active means hit-call score of the fitted dose curve at least 0.9, where 1 is the maximum;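 further: reporter transcript level by RT-PCR then capillary electrophoresis fluorescence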). The following applies: HepG2 Attagene TRANS M06 internal marker reporter. The procedure, abridged: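 Measured by capillary electrophoresis of fluorescently labelled RT-PCR products, this endpoint reflects reporter mRNA in HepG2 cells harbouring exogenous NR-GAL4 reporter constructs after 24 h exposure, with DMSO as baseline.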

For experiment [5], the target named is human Retinoid X Receptor beta (RXRb), RXRB (gene 6257) (UniProt P28702). Put plainly: ATG_RXRb_TRANS: Attagene TRANS-FACTORIAL HepG2 Assay for human Retinoid X Receptor beta (RXRb) (AID 2283013; active means hit-call score of the fitted dose curve at least 0.9, where 1 is the maximum). The procedure, abridged: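 HepG2 cells were transiently transfected with multiplexed GAL4-UAS reporters and a chimeric RXRb-Gal4 construct, then exposed for 24 h. Reporter mRNA was quantified by RT-PCR, FAM labeling, HpaI digestion and capillary electrophoresis; gain of signal was scored against DMSO.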

Experiment [6] can be described thus: BSK_3C_Proliferation: Cell Proliferation Assessment in the BioMAP Diversity Plus: 3C Assay (AID 2283006).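 On AC50: potency may reflect either rise or fall in cell number versus DMSO.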 The note with it: primary human endothelial cells (HUVEC). The procedure, abridged: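 Subconfluent HUVEC (3C system) cultured with chemical; relative cell number read at 48 h by sulforhodamine B total-protein staining (0.1% SRB after 10% TCA fixation, 560 nm). Bidirectional fit relative to DMSO.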

Read-out in experiment [7]: Plasminogen activator inhibitor-1 (PAI1), SERPINE1 (gene 5054)
Put plainly: BSK_KF3CT_PAI1: BioMAP Diversity Plus: KF3CT Assay for Plasminogen activator inhibitor-1 (PAI1) Biomarker Activity (AID 2284252). The following applies: primary human keratinocytes with fibroblasts. The method in brief: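 Human keratinocyte/foreskin fibroblast co-culture dosed for 24 h; PAI-1 measured by ELISA, fitted in positive direction against DMSO baseline. Parallel SRB total-protein staining (0.1% SRB, 560 nm) assesses overt cytotoxicity.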

Read-out in experiment [8]: Intercellular Adhesion Molecule 1 (ICAM1), ICAM1 (gene 3383)
Put plainly: BSK_BE3C_ICAM1: BioMAP Diversity Plus: BE3C Assay for Intercellular Adhesion Molecule 1 (ICAM1) Biomarker Activity (AID 2284278).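 On outcome: cell-surface ICAM-1 protein level quantified by ELISA.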 The following applies: primary human bronchial epithelial cells. The method in brief: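 Primary human bronchial epithelial cells in BE3C system, 24 h after chemical dosing; cell-surface ICAM-1 measured by ELISA relative to DMSO. Parallel SRB staining (0.1% SRB after 10% TCA fixation, read at 560 nm) assessed cytotoxicity.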

Read-out in experiment [9]: Interferon-inducible T-cell alpha chemoattractant (ITAC), CXCL11 (gene 6373)
Put plainly: BSK_BE3C_ITAC: BioMAP Diversity Plus: BE3C Assay for Interferon-inducible T-cell alpha chemoattractant (ITAC) Biomarker Activity (AID 2284279). The note with it: primary human bronchial epithelial cells. The procedure, abridged: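 BE3C cells (human primary bronchial epithelium), 24 h compound exposure, I-TAC by ELISA, DMSO = negative control/baseline, positive fitting direction.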

Read-out in experiment [10]: Interleukin-8 (IL8), CXCL8 (gene 3576)
The experiment in a line: BSK_BE3C_IL8: BioMAP Diversity Plus: BE3C Assay for Interleukin-8 (IL8) Biomarker Activity (AID 2284280). The following applies: primary human bronchial epithelial cells. The method in brief:
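IL-8 signal gain, normalised to DMSO vehicle, was scored after a 24 h chemical exposure of primary human bronchial epithelial cells, with detection by ELISA.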

Read-out in experiment [11]: Epidermal growth factor receptor (EGFR), EGFR (gene 1956)
Put plainly: BSK_BE3C_EGFR: BioMAP Diversity Plus: BE3C Assay for Epidermal growth factor receptor (EGFR) Biomarker Activity (AID 2284281). The following applies: primary human bronchial epithelial cells. The procedure, abridged:
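Compound is added to human bronchial epithelial cells, cells incubate 24 h, then EGFR is detected by ELISA. Values reflect positive-direction fitting relative to DMSO.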

Read-out in the next experiment: KRT18 (gene 3875)
Put plainly: BSK_BE3C_Keratin818: BioMAP Diversity Plus: BE3C Assay for Keratin 818 Biomarker Activity (AID 2284282). The note with it: primary human bronchial epithelial cells. The procedure, abridged:
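Primary human bronchial epithelial cells treated 24 h; Keratin 8/18 quantified by ELISA, fit relative to DMSO. Cytotoxicity tracked in parallel cultures by sulforhodamine B total-protein staining.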

Read-out in experiment [12]: Matrix Metallopeptidase 9 (MMP9), MMP9 (gene 4318)
The experiment in a line: BSK_BE3C_MMP9: BioMAP Diversity Plus: BE3C Assay for Matrix Metallopeptidase 9 (MMP9) Biomarker Activity (AID 2284283). The following applies: primary human bronchial epithelial cells. The method in brief:
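Cells were dosed, incubated 24 h, then assayed for MMP-9 by ELISA; activity was fitted upward against DMSO. The system used human lung primary bronchial epithelial cells, with SRB total-protein staining run alongside for cytotoxicity.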

Read-out in experiment [13]: Plasminogen activator inhibitor-1 (PAI1), SERPINE1 (gene 5054)
The experiment in a line: BSK_CASM3C_PAI1: BioMAP Diversity Plus: CASM3C Assay for Plasminogen activator inhibitor-1 (PAI1) Biomarker Activity (AID 2284284).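 Further: PAI-1 protein level measured by ELISA 24 h after dosing.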 The note with it: primary human coronary artery smooth muscle cells.

Read-out in experiment [14]: TIMP metallopeptidase inhibitor 2 (TIMP2), TIMP2 (gene 7077)
Put plainly: BSK_hDFCGF_TIMP2: BioMAP Diversity Plus: hDFCGF Assay for TIMP metallopeptidase inhibitor 2 (TIMP2) Biomarker Activity (AID 2284289). The note with it: primary human foreskin fibroblasts. The procedure, abridged: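 Primary human foreskin fibroblasts in the hDFCGF system, dosed for 24 h; TIMP-2 level measured by ELISA, fitted in the positive direction against DMSO; cytotoxicity checked in parallel by sulforhodamine B total protein staining.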

Read-out in another experiment: CD69, CD69 (gene 969)
Put plainly: BSK_LPS_CD69: BioMAP Diversity Plus: LPS Assay for CD69 Biomarker Activity (AID 2284303). The note with it: primary human HUVEC with PBMC. The procedure, abridged:
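Human umbilical vein endothelial cells co-cultured with PBMC under LPS stimulation, chemical exposure 24 h; cell-surface CD69 measured by ELISA and fitted in the positive direction versus DMSO.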

Experiment [15] is described as follows: CCTE_Shafer_MEA_acute_spike_number: CCTE's Neural Acute Assay for Total Number of Spikes, Shafer Lab (AID 2284008).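 On AC50: curve fitted for decrease in spike count so AC50 reflects inhibitors.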 The procedure, abridged: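 Cortical neurons from rat, matured to DIV 13 or 15 on microelectrode arrays, are recorded at 37 C before and during 40-min exposure to 0.03-40 uM compound. Wells need >/= 10 active electrodes.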
Experiment [16] is described as follows: CCTE_Shafer_MEA_acute_firing_rate_mean: CCTE's Neural Acute Assay for Mean Firing Rate, Shafer Lab (AID 2284009).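 Further: analyzed for loss of signal so actives lower firing rate relative to DMSO.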 The method in brief: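 Percent change in well-mean firing rate was derived from extracellular spikes detected at 8x rms noise (300-5000 Hz band-pass) before and after a 40-min compound exposure. Cultures were primary rat cortical neurons, tested at 0.03-40 uM.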

A short description of experiment [17]: CCTE_Shafer_MEA_acute_burst_number: CCTE's Neural Acute Assay for Single-Electrode Bursts, Shafer Lab (AID 2284013). The procedure, abridged: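 Spontaneous network activity of primary rat cortical neurons was recorded extracellularly on microelectrode arrays at 37 C, with 40-min periods before and during exposure to 0.03-40 uM compound on DIV 13 or 15.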
Experiment [18] in a line: CCTE_Shafer_MEA_acute_per_burst_spike_number_mean: CCTE's Neural Acute Assay for Average Number of Spikes Per Burst, Shafer Lab (AID 2284015).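 Further: hits are decreases in mean spikes per burst versus baseline.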 The method in brief:
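Read-out: percent change in mean spikes per burst, each well's post-exposure 40-min recording versus its own 40-min baseline. Rat cortical cultures, DIV 13 or 15, compounds 0.03-40 uM; DMSO is negative control, loss-of-signal fitting.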

SMILES strings stand for the structures. Where “and” joins values, the source holds several entries; their conditions need not be identical. Equal entries are not always repeated. Results filed as inconclusive are left out. Some compounds were tested as several samples or in several runs, with calls that do not always agree. Calls of active or inactive are those of the source. How the source made its calls, unless noted: active means hit-call score of the fitted dose curve at least 0.9, where 1 is the maximum; inactive means score below 0.9.

Hepatocyte nuclear factor 4-alpha (Homo sapiens), sequence (P41235 whole entry, looked up, the tested form may be a part): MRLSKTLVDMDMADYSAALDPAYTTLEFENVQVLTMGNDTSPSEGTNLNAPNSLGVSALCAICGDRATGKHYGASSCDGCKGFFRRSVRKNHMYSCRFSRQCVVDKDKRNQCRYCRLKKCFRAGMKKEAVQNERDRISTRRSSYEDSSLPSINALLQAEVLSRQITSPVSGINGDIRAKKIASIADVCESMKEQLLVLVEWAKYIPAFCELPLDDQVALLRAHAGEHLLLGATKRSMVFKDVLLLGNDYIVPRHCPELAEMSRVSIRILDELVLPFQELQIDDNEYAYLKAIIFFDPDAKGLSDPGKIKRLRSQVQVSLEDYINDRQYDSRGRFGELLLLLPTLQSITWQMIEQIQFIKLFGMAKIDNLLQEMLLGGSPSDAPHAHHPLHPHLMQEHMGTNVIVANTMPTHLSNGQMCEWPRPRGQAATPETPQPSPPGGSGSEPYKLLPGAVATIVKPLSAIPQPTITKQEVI
Oxysterols receptor LXR-beta (Homo sapiens), sequence (P55055 whole entry, looked up, the tested form may be a part): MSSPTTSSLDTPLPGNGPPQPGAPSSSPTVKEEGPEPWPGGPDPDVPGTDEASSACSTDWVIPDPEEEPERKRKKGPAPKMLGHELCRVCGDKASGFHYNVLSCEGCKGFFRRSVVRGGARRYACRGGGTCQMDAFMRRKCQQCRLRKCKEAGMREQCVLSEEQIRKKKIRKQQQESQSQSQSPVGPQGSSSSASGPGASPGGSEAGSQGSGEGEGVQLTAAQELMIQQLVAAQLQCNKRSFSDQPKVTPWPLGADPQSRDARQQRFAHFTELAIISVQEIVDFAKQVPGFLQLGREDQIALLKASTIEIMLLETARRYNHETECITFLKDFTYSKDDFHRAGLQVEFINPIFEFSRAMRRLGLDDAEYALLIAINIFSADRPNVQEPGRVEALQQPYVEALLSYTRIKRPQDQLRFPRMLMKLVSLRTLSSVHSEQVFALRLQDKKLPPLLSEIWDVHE
human Retinoid X Receptor beta (RXRb), RXRB (gene 6257), sequence (P28702 whole entry, looked up, the tested form may be a part): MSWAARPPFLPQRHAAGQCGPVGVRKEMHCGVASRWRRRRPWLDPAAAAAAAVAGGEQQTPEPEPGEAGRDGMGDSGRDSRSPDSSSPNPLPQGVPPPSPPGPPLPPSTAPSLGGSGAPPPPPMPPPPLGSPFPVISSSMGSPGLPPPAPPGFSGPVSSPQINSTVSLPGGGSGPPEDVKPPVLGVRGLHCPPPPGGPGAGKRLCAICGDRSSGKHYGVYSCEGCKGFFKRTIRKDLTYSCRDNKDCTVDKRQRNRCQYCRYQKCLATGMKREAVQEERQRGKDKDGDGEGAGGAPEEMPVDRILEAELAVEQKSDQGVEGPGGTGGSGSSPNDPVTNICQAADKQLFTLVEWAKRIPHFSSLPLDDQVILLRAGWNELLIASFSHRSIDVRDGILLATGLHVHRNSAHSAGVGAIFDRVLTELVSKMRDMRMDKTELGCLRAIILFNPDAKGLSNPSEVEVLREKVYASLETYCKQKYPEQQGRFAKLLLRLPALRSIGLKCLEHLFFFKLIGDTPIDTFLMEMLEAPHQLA

`CC1=CCCC(C)(C)C12CCC(C)O2` (configuration not stated): the compound was called inactive in [1], in [2], in experiment [3], in [4] and in experiment [5].

`CCOC(=O)c1ccccc1`: the result in experiment [2] was inactive.

As for `OC(C(F)(F)F)(C(F)(F)F)C(O)(C(F)(F)F)C(F)(F)F`, the AC50 was 22.1 µM (active) and 21.6 µM (active) in [6]; 36.1 µM (active) and 25.2 µM (active) in experiment [7]; 44.7 µM (active) in [8]; 47.3 µM (active) and 46.1 µM (active) in experiment [9]; 12.3 µM (active) and 11.5 µM (active) in [10]; 22.7 µM (active) in [11]. The AC50 is 30 µM (active) in [12]; 6.98 µM (active) and 8.04 µM (active) in [14]; 12.9 µM (active) and 9.36 µM (active) with CD69, CD69 (gene 969). The outcome (in [8]; in [11]; with KRT18 (gene 3875); in experiment [13]) was inactive.

On to `CCC[Si](OC(C)=O)(OC(C)=O)OC(C)=O`, for which the result in experiment [6], in experiment [18], in [7], in experiment [8], in [9] and in experiment [10] was inactive. Moreover, the outcome in [11] was “inactive”; with KRT18 (gene 3875), “inactive”; in experiment [12], “inactive”; in experiment [13], “inactive”; in [14], “inactive”; in the experiment with CD69, CD69 (gene 969), “inactive”. The AC50 in experiment [15] was 72.1 nM (active); in experiment [16], 72.1 nM (active); in [17], 55.4 nM (active); with CD69, CD69 (gene 969), 327 nM (active).

On to `O=[N+]([O-])c1cc(S(=O)(=O)Nc2ccccc2)ccc1Nc1ccccc1`, for which the AC50 in experiment [6] is 30.6 µM (active) and 30.9 µM (active); in [15], 2980 nM (active); in [16], 2980 nM (active); in experiment [7], 25.9 µM (active) and 16.2 µM (active); in [8], 29.2 µM (active) and 37 µM (active); in experiment [9], 28.7 µM (active) and 29.5 µM (active). The AC50 in experiment [10] was 20 µM (active) and 7.26 µM (active); in experiment [11], 20 µM (active) and 19.6 µM (active); in the experiment with KRT18 (gene 3875), 32000 nM (active); in experiment [12], 33.4 µM (active) and 20 µM (active); in experiment [14], 29.8 µM (active) and 30.3 µM (active); with CD69, CD69 (gene 969) it was 13.2 µM (active) and 10.7 µM (active). The call (in [17]; in experiment [18]; with KRT18 (gene 3875); in experiment [13]) was inactive.

On to `CCC(C)(CCC(C)C)C(=O)O` (configuration not stated), for which the compound was classed as inactive in experiment [3] and in experiment [4].

`CCO[Si](CCCN)(OCC)OCC`: the outcome in experiment [1], in experiment [2], in [3] and in experiment [4] was inactive.

As to `COc1cc(CNC(=O)CCCC/C=C/C(C)C)ccc1O`, the AC50 was 8.93 µM (active) and 9.17 µM (active) in experiment [6]; 27.7 µM (active) in experiment [14]. Moreover, the call in [15], in [16], in experiment [17], in [18], in experiment [7] and in [8] was inactive. Moreover, the result (in [9]; in [10]; in [11]; with KRT18 (gene 3875); in experiment [12]; in [13]) was inactive. For the same compound, the outcome in experiment [14] is “inactive”; with CD69, CD69 (gene 969), “inactive”.

As to `COc1ccccc1Oc1c(NS(=O)(=O)c2ccc(C(C)(C)C)cc2)nc(-c2ncccn2)nc1OCCO`, in experiment [6], the AC50 is 28.2 µM (active) and 13.9 µM (active). Also, the outcome in [15], in [16], in [17], in [18], in experiment [7] and in experiment [8] was inactive. Besides, the outcome (in experiment [9]; in experiment [10]; in experiment [11]; with KRT18 (gene 3875); in experiment [12]; in experiment [13]) was inactive. Further, the outcome in [14] is “inactive”; with CD69, CD69 (gene 969) it was “inactive”.

Turning to `CNC(=C[N+](=O)[O-])NCCSCc1csc(CN(C)C)n1`, the compound was classed as inactive in [1], in experiment [2], in [3] and in experiment [5].
